# This is a sample that favours compounds with a hit; in the whole collection about 6.6% have one here.
# BoNT-A LC inh2 – blocks Botulinum neurotoxin A light chain protease; multiplex microsphere protease substrate cleavage, flow cytometry; inhibition, % at 10 µM; 360,000 tested, 0.17% active; AID 588499; in the data active means inhibition above about 30%; further: plate controls were buffer without enzyme for full effect and enzyme alone for no effect
# Anthrax LF prot – anthrax lethal factor protease inhibition; P15917; multiplex microsphere protease cleavage assay, LF; inhibition, % at 10 µM; 360,000 tested, 0.12% active; AID 588501; in the data active means inhibition above about 30%; further: plate controls were buffer without enzyme for full effect and enzyme alone for no effect
# BoNT F protease – blocks Botulinum neurotoxin F light chain protease; Multiplex microsphere protease cleavage assay, flow cytometry; inhibition, % at 10 µM; 360,000 tested, 0.22% active; AID 588497; in the data active means inhibition above about 35%, passing the limit was not always enough; further: plate controls were buffer without enzyme for full effect and enzyme alone for no effect
# Mtb FBA inh – Mtb fructose-bisphosphate aldolase inhibition | P9WQA3 | purified M. tuberculosis FBA, fluorescence read-out | inhibition, % at 1 µM | 360,000 tested, 2.3% active | AID 588726;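 further: 0% = vehicle and 100% = reference inhibitor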
# Autofluor counter – flagged as autofluorescent in microsphere protease counterscreen. compound autofluorescence counterscreen, microsphere flow cytometry; hits give high values. fluorescence intensity (no concentration beside the values). 360,000 tested, 3.1% active; in the data active means fluorescence intensity above about 16000
# GDH-TPI counter-1 – counter-screen for M. tuberculosis FBA inhibitors: GDH-TPI coupled enzymes | GDH-TPI coupled enzyme counterscreen, NADH absorbance | inhibition, % at 4.8 µM | 360,000 tested, 1.2% active | AID 588335; in the data active means inhibition above about 30%;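 further: 0% = DMSO wells and 100% = wells lacking the enzyme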
# Mtb FBA inh conf – Mtb FBA inhibition, confirmed. shares compounds with Mtb FBA inh. 5,600 tested, 78% active. inhibition, % at 1 µM. purified M. tuberculosis FBA, fluorescence read-out;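 further: 0% = vehicle wells and 100% = reference inhibitor wells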
# GDH-TPI counter-2 – inhibits GDH-TPI coupling enzymes, flagging Mtb FBA hits. shares compounds with Mtb FBA inh. GDH-TPI coupled enzyme counterscreen, fluorescence. inhibition, % at 1 µM. 5,600 tested, 81% active; in the data active means inhibition above about 10%
# * = called active by the depositor; ? = inconclusive; . = no result given; + = active, no number. Unless noted, no stated cut-off is given here; in the data, active means inhibition above about 27%; inactive means the rest.
SMILES,BoNT-A LC inh2,Anthrax LF prot,BoNT F protease,Mtb FBA inh,Autofluor counter,GDH-TPI counter-1,Mtb FBA inh conf,GDH-TPI counter-2
Cc1c(OC(C)C(=O)NCc2ccncc2)ccc2c3c(c(=O)oc12)CCCC3 (centres undefined),2,-1,3,34*,5076,12,0,-3
COc1ccc(CNC(=O)COc2cc3c(c4oc(=O)cc(C)c24)CCC(C)(C)O3)cc1,0,-3,2,43*,5120,22,+,171*
Clc1cccc(-c2ccc(-c3nc4ccccn4c3NCc3ccccc3)cc2)c1,-1,-9,-8,40*,4016,15,152*,117*
CC1(C(=O)NS(=O)(=O)c2ccccc2)CCN1C(=O)CCc1ccc(Cl)cc1Cl (centres undefined),0,-3,1,0,3604,-8,.,.
CS(=O)(=O)Nc1ccccc1C(=O)NC1CC2CCC1C2 (centres undefined),?,-5,-1,37*,?,4,65*,49*
CCOC(=O)[C@]12CCC=C1N(Cc1ccccc1)C(=O)[C@H](CC(=O)NCc1cccs1)C2,0,3,5,.,5963,.,.,.
CN(C)S(=O)(=O)c1ccc(C(=O)NCCOc2ccccc2)cc1,0,-1,2,1,3917,-5,.,.
Cc1cccc(CNC(=O)c2ccccc2N)c1,4,6,17,58*,6202,-10,137*,102*
O=C1C2CCCN2C(c2ccc(Cl)cc2)N1c1nccs1 (centres undefined),0,1,-6,0,3652,-2,.,.
O=C1N=C(c2ccccc2)C(c2ccccc2)N1 (centres undefined),0,-4,-3,91*,5094,0,1,4
CC(=O)Nc1nc(CC(C)C)cc(-c2ccco2)c1C#N,0,-4,-8,50*,11505,-3,177*,146*
Cc1cc(C)c(C#N)c(N2CCOCC2)n1,0,3,-13,25,5005,8,.,.
Cc1ccc2nc(C3CCCCC3)c(Cc3ccccc3)n2c1,0,-3,-2,28*,6001,.,3,-3
COc1ccccc1NC(=S)N(CCc1nc2cc(C)c(C)cc2[nH]1)Cc1cccnc1,0,-12,-1,-4,4117,4,.,.
O=C(Cc1cccs1)NCCS(=O)(=O)N1CCN(c2ccccc2F)CC1,5,-3,?,0,?,-5,.,.
Cc1cccc(C(=O)N/N=C/c2ccc[nH]2)c1,2,1,-3,1,1910,21,.,.
NC(=O)COc1ccc(NS(=O)(=O)Cc2ccccc2)cc1,-1,9,0,1,3668,3,.,.
Cc1cc(OCC(=O)Nc2ccc(CN3CCOCC3)cc2)c2c(C)c(C)c(=O)oc2c1,0,-4,0,71*,5450,3,+,+
Cc1cc(NC(=O)CCC(=O)N(Cc2cccs2)C(C)(C)C(=O)NC2CCCCC2)no1,0,4,4,3,3708,-2,.,.
CCc1c(C)c2ccc(OCC(=O)NCC3CCC(C(=O)O)CC3)c(C)c2oc1=O (centres undefined),0,-1,3,38*,5336,5,167*,134*
CCN(CC)CCCNC(=O)c1cn(CC(C)C)c(=O)c2c1c1ccccc1n2C,-4,-3,3,35*,3683,7,105*,95*
CC(=O)c1cccc(Nc2ccc(C#N)cc2)c1,1,4,5,1,5860,.,.,.
CCOC(=O)c1ccc(Oc2coc3cc(O)ccc3c2=O)cc1,-11,-6,?,28*,5788,7,161*,123*
O=S1(=O)CCOCCCN1Cc1ccccc1,0,3,-2,4,2751,5,.,.
CCOC(=O)c1[nH]cnc1C(=O)N1CCC(C)CC1,-1,3,0,-1,2952,7,.,.
Cc1oc2c(CN3CCOCC3)c(O)ccc2c(=O)c1-c1ccc(Cl)cc1,-1,-2,-6,65*,3785,28,37*,22*
COc1ccc2oc(=O)c(C(=O)N3CCN(C(=O)c4ccco4)CC3)cc2c1,-4,1,-14,34*,3764,1,115*,76*
